ChEMBL document CHEMBL3433997, “St. Jude Leishmania screening dataset” (2016)
Several values for one entry are separate records, joined by “and”; a condition that tells them apart may be missing. Equal values may be shown once.

Assays:
Type in all cases: functional
[1] = target: Solute carrier family 2, facilitated glucose transporter member 1 (Homo sapiens) (UniProt P11166); test: ST_JUDE_LEISH: Cytotoxicity at 2uM final concentration against transgenic Leishmania Mexicana promastigotes LmGLUT1 that are glucose transport deficient and complemented with the human glucose transporter GLUT1. Activity is measured by DNA content using SYBR green in vitro
[2] = target: Hexose transporter 1 (Plasmodium falciparum) (UniProt O97467); test: ST_JUDE_LEISH: Cytotoxicity at 2uM final concentration against transgenic Leishmania Mexicana promastigotes LmPfHT that are glucose transport deficient and complemented with the Plasmodium falciparum hexose transporter. Activity is measured by DNA content using SYBR green in vitro
[3] = target: Glucose transporter (Leishmania mexicana) (UniProt O61059); test: ST_JUDE_LEISH: Cytotoxicity at 2uM final concentration against transgenic Leishmania Mexicana promastigotes LmGT2 that are glucose transport deficient and complemented with the L. Mexicana glucose transporter 2. Activity is measured by DNA content using SYBR green in vitro

Solute carrier family 2, facilitated glucose transporter member 1 (Homo sapiens), sequence (P11166 whole entry): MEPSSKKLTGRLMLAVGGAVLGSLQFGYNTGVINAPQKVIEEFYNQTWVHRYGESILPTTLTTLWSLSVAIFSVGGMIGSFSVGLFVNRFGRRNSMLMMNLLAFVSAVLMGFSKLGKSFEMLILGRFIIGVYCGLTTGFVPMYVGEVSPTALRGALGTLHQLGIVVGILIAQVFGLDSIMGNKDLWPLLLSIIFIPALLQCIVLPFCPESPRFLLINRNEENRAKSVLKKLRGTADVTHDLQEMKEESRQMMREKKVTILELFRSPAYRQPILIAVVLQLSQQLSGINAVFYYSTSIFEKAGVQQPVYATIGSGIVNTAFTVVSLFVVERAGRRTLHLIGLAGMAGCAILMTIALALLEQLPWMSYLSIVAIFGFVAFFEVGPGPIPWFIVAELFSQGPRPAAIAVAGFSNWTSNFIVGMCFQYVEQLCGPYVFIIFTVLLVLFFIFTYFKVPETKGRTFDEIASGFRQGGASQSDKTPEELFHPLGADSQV

SMILES	inhibition [1]	inhibition [2]	inhibition [3]
Cc1cccc(C(=O)N2CCN(Cc3cccc(NC(=O)c4ccco4)c3)CC2)c1	-1.31%	1.48%	1.47%
CC(CN(C)C)C(=O)Nc1ccc(-c2csc(-c3nc4ccccc4[nH]3)c2)cc1 (configuration not stated)	0.09%	3.49%	3.09%
Cc1ccc2c(NC(=O)Nc3ccc(N(C)C)cc3)cc(C)nc2c1	5.9%	5.56%	6.28%
COc1ccc(CCn2c(=N)c(C(=O)NC3CCCC3)cc3c(=O)n4ccccc4nc32)cc1	7.26%	9.43%	5.98%
CC(C)CCNC(=N)Nc1ccc(OCCCOc2ccc(NC(=N)NCCC(C)C)cc2)cc1	0.62%	-1.4%	-0.91%
O=C(CCc1c[nH]cn1)Nc1cccc(-c2ccc(-c3nc4cc(F)ccc4[nH]3)cc2)c1	16.3%	13.1%	16.6%
C=CCc1cc(Br)ccc1OCCCON1C(N)=NC(N)=NC1(C)C	19.1%	27.3%	17.7%
C[C@H](CNc1ccnc(Nc2ccc3[nH]c(=O)[nH]c3c2)n1)c1ccccc1	-1.01% and -1.44%	-0.33% and -0.77%	-0.13% and 0.71%
O=C(NCCCCN1CCC(c2ccc3c(c2OCCO)CCCC3)CC1)c1ccc(-c2ccc(C(F)(F)F)cc2)cc1	-0.75%	0.12%	5.23%
CN(C)CCC(O)(c1ccc(Br)cc1)c1cccnc1 (configuration not stated)	3.13%	2.98%	0.51%
O=C(Nc1ccccc1-c1nc2ccccc2s1)C(Cl)(Cl)Cl	0.49%	1.24%	0.54%
CCCCc1ccc(-c2ccc(-c3c(C)[nH]c(C)c(Br)c3=O)cn2)cc1	2.88%	3.53%	1.52%
COc1ccc(C(=O)Nc2nonc2-c2ccc(OC)c(OC)c2)cc1Cl	-0.82%	-0.18%	-0.55%
Cc1ccc2[nH]c(C)cc(=NN=Cc3ccccc3Cl)c2c1	2.11%	3.39%	0.08%
c1cc(CN2CCCCC2)cc(-c2cccc(-c3nc4ccccc4[nH]3)c2)c1	1.27%	2.94%	-0.15%
CC12CCC(=O)N1C(C(=O)Nc1cccc(C(=O)Nc3cccc(C(F)(F)F)c3)c1)CS2 (configuration not stated)	5.52%	6.47%	6.41%
CCC[C@@H]([C@@H](CC1CCCCC1)C(=O)NC(C(=O)Nc1nccs1)C(CC)c1ccccc1)N(O)C=O (some centres not stated)	0.29%	0.04%	0.64%

SMILES	inhibition [1]	inhibition [2]	inhibition [3]
Cc1cc(N(C)C)nc(Nc2ccc(NC(=O)C3CCCCC3)cc2)n1	5.14%	5.64%	3.75%
CCC(C)NC(=O)Nc1ccc(-c2cccc(-c3nc4ccccc4[nH]3)c2)cc1 (configuration not stated)	-0.78%	4.24%	5.49%
O=S(=O)(NCCN1CCCC1)c1ccc(-c2ccc(CNCc3ccc(F)cc3)cc2)cc1	7.2%	6.71%	4.15%
CN1C(C)(C)CC(NC(=O)c2ccc(-c3nc4cc(Cl)ccc4[nH]3)cc2)CC1(C)C	1.69%	2.24%	2.7%
Clc1cccc(Cl)c1CCNCC1CCN(CC2CCCCC2)CC1	5.48%	5.47%	6.54%
COc1ccc(CNC2CCN(C)CC2)cc1-c1ccc(OC)c(S(=O)(=O)NCc2ccccc2)c1	1.01%	1.62%	0.01%
CN1CCN(CCNc2c3ccccc3nc3c2ccc2ccccc23)CC1	84.6%	88%	81.5%
COc1ccc(NC(=O)CSc2nc(-c3ccccc3Cl)ns2)cc1OC	-0.51%	-0.5%	2.58%
CCCCN(C)CC#Cc1ccc(-c2ccc3[nH]c(C)c(Br)c(=O)c3c2)cn1	6.4%	7.74%	8.6%
O=C(Nc1ccc(Cl)cc1)c1cccc2nc(C(F)(F)F)[nH]c12	9.28%	9.14%	5.94%
CN1CCc2cc(Br)c(O)cc2C1Cc1ccccc1Cl (configuration not stated)	-1.43%	-1.61%	-2.87%
CN1CCc2ccc(NC(=O)Nc3ccc(-c4ccccc4)cc3)cc2C1	1.53%	0.83%	0.87%
COc1ccc(COc2c(OC)cc(Cc3cnc(N)nc3N)cc2OC)cc1	5.65%	5.76%	6.57%
CC(C)CN1C(=O)c2ccccc2C(C(=O)Nc2cccc(C#N)c2)C1c1cccs1 (configuration not stated)	-0.23%	-1.39%	-1%
OCCOCCNCc1cccc(C#Cc2cc3ncnc(Nc4ccc(OCc5cccc(F)c5)c(Cl)c4)c3s2)n1	-0.5%	1.33%	1.82%
CC(C)(Oc1c(C2CCN(CCCCNC(=O)c3ccc(-c4ccc(C#N)cc4)cc3)CC2)ccc2c1CCCC2)C(N)=O	0.07%	0.7%	-1.31%
CN(C)c1nc(NCc2ccccc2)nc(N/N=C/c2cc([N+](=O)[O-])ccc2O)n1	-1.92%	-1.79%	-1.5%
